Out of some 310,000 compounds screened, about 14,000 (4.5%) showed an effect of 50% or more. Effects have a minus sign here. Shown is part of a subset that was picked to be rich in strong results.
molecular target: human ether-à-go-go-related gene (hERG) potassium channel (human, UniProt Q12809); test: primary screen, population patch clamp on CHO cells stably expressing hERG; higher = less effect of the substance
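Also: peak tail current of the secondary pulse compared with the same well before compound.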

Sequence of human ether-à-go-go-related gene (hERG) potassium channel (Q12809 whole entry, looked up): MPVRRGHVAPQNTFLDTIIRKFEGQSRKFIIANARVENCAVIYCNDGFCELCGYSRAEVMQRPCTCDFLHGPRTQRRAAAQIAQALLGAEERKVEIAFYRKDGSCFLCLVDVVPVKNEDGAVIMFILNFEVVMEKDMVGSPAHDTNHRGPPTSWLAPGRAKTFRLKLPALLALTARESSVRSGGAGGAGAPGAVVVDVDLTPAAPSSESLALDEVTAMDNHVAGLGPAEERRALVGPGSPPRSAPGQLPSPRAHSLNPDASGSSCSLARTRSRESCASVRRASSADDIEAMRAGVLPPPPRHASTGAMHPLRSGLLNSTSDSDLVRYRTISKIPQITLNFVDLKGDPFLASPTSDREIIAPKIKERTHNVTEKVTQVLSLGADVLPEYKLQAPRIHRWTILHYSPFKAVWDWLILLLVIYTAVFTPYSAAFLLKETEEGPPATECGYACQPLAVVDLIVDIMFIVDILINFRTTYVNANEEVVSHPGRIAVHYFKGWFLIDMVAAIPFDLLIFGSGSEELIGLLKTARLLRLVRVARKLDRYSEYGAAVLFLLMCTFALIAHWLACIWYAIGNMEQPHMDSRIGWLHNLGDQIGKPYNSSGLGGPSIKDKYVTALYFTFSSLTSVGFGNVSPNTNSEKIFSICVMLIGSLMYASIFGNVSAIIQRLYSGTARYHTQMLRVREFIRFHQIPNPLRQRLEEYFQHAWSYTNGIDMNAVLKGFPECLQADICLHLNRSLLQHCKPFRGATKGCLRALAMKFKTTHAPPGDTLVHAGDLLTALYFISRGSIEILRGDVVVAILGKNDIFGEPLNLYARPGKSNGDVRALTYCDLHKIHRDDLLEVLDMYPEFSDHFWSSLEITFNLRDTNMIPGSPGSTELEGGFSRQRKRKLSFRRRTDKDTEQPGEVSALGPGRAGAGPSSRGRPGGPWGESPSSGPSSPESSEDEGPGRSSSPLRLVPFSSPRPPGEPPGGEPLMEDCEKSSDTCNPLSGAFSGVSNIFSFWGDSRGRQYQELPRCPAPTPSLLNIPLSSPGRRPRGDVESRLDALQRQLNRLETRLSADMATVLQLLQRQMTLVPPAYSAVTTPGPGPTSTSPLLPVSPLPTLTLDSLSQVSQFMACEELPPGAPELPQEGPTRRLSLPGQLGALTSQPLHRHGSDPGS

| Compound | hERG current change (%, negative = inhibition) at 10uM |
| --- | --- |
| O=c1c2cc(NC(=S)NC3CC3)ccc2nc2n1CCCCC2 | 0.786% |
| CC(C)C(NS(=O)(=O)c1cccc2nsnc12)C(=O)NCc1ccc2c(c1)OCO2 (stereo not drawn) | -18.7% |
| COc1ccc(CNCc2ccc(C)cc2)c(OC)c1.O=C(O)C(=O)O | -31.3% |
| CCc1nnc(NC(=O)c2cccs2)s1 | 9.54% |
| CC12CCC(C(=O)NNC(=O)c3ccc(F)cc3)(OC1=O)C2(C)C (stereo not drawn) | 24.6% |
| CCOc1ccc(CCNC(=O)c2cccc(S(=O)(=O)N3CC(C)OC(C)C3)c2)cc1OCC (stereo not drawn) | -27.3% |
| Cc1nc2cc(C(=O)NCCN3CCOCC3)ccc2n1-c1ccc(F)cc1F | -3.86% |
| CCn1c(SCC(=O)Nc2ccc(C)cc2)nnc1-c1ccccn1 | -59.1% |
| Cc1cc(C)c2c(CN3CCN(Cc4ccccc4)CC3)cc(=O)oc2c1.Cl | -66.9% |
| Cc1ccc(CN2CCCN(Cc3ccccc3C)S2(=O)=O)cc1 | 21.1% |
| Cl.c1ccc2c(c1)oc1c(N3CCOCC3)ncnc12 | 9.53% |
| Cc1cccc(-c2nsc(SCC(=O)Nc3cc(C)on3)n2)c1 | 16.1% |
| CCCC(C)c1nnc(NC(=O)C2CC(=O)N(CCc3ccc(F)cc3)C2)s1 (stereo not drawn) | -30.1% |
| O=C(NC1CCCCCC1)C(=S)NCc1ccccc1 | 5.94% |
| N#C/C(=C(/O)CN1C(=O)c2ccccc2C1=O)c1nc2ccccc2[nH]1 | 11.6% |
| CCN(CC)S(=O)(=O)c1cccc(C(=O)OC2CC(C)OC2=O)c1 (stereo not drawn) | 12.7% |
| Br.CCCn1c(=N)n(CC(=O)c2ccc([N+](=O)[O-])cc2)c2ccccc21 | -78.5% |
| Cc1cc(=O)oc2cc(OCC(=O)OCC(=O)NC3CC3)ccc12 | 16.4% |
| O=c1c(Cl)c(Nc2cccc(Cl)c2)cnn1-c1nc2ccccc2s1 | -2.51% |
| C=CCc1cccc2cc(C(=O)N3CCN(C(=O)OCC)CC3)c(=O)oc12 | -26.9% |
| O=C(NCCc1c[nH]c2ccccc12)/C(=C\c1cccnc1)NC(=O)c1ccccc1Br | -65.1% |

| Compound | hERG current change (%, negative = inhibition) at 10uM |
| --- | --- |
| COC(=O)/C(=C1/Oc2ccc(C)cc2S1)C(F)(F)F | 32.8% |
| O=C(CC(Sc1n[nH]c(-c2ccccc2)n1)c1ccccc1)NCc1ccccc1 (stereo not drawn) | -16% |
| O=C(Nc1cccc(Cl)c1)C1CCCCC1 | -9.14% |
| CCc1ccccc1NC(=O)NC(C)c1ccc2c(c1)OCO2 (stereo not drawn) | 14% |
| Cc1ccc(-c2cn(-c3ccc(OC(F)F)cc3)c3[n+]2CCCCC3)cc1.[Br-] | -61.6% |
| CN1CCN(CCC(=O)Nc2ccccc2)CC1 | -5.19% |
| CCc1cccc(NC(=O)CCc2c(C)nn(-c3ccc(N4CCCCC4)nn3)c2C)c1 | -19% |
| CCOc1ccc(CCNC(=O)CSCc2ccc(C)cc2)cc1OCC | -2.33% |
| O=C(O)C(=O)O.c1ccc(-c2ccccc2OCCOCCN2CCOCC2)cc1 | 6.15% |
| O=C(Cc1n[nH]c(=O)c2ccccc12)Nc1cccc(S(=O)(=O)N2CCCC2)c1 | -5.36% |
| COc1cc(OC)cc(C(=O)NCCCN2CCN(CCCNC(=O)c3cc(OC)cc(OC)c3)CC2)c1 | -48.8% |
| Cc1cc(C)nc(N2CCCC(C(=O)NCc3cccc(C(F)(F)F)c3)C2)n1 (stereo not drawn) | 16.7% |
| CCc1ccc(NC(=O)[C@H](NC(=O)[C@@H]2Cc3ccccc3CN2)c2ccccc2)cc1 | -55% |
| CN1CCC(OC(=O)Cc2ccc(Cl)cc2)CC1.Cl | -11% |
| CCOC(=O)c1c(CSCc2ccccc2)oc2ccc(O)c(CN(C)C)c12.Cl | -73.4% |
| O=C1CN(C(=O)c2cc3ccccc3oc2=O)C(c2ccccc2)c2cc(F)ccc2N1 (stereo not drawn) | -33.9% |
| O=C(c1sc2ccccc2c1Cl)N1CCN(c2ccc(F)cc2)CC1 | -3.54% |
| Cc1cc(C(=O)NCc2cccc(Cl)c2)c2ccccc2n1 | 15.8% |
| CCN(CC)C(=O)CC(c1ccc2c(c1)OCO2)c1c(OC)cc(OC)c2c(-c3ccccc3)cc(=O)oc12 (stereo not drawn) | 5.08% |
| O=C1Nc2ccc(Br)cc2C1(O)Cc1ccncc1 (stereo not drawn) | -2.45% |
| O=C(NCCCN1CCN(c2cccc(Cl)c2)CC1)c1nc(-c2ccncc2)no1 | -63.2% |

| Compound | hERG current change (%, negative = inhibition) at 10uM |
| --- | --- |
| CN(Cc1nc2ccccc2s1)C(=O)c1ccc(F)cc1 | -61% |
| Cc1ccc(OCc2nnc(SCC(=O)c3ccccc3)n2-c2ccccc2)cc1 | 1.75% |
| O=C(Nc1ccccc1)/C(=C/c1ccc([N+](=O)[O-])cc1)NC(=O)c1ccco1 | 6.42% |
| CCOc1ccc(/C=N/N2C(=O)C(CC(=O)Nc3ccc(F)cc3F)SC2=NC)cc1OC (stereo not drawn) | 3.82% |
| COc1ccc(-c2nnc(SCc3nnc(-c4ccc(Cl)cc4)o3)n2-c2ccccc2)cc1 | -56% |
| CCN1C(=O)[C@H]2[C@@H](c3ccc(OC)cc3)N3C(=O)CN(CCOC)C(=O)[C@@]3(C)[C@H]2C1=O | -2.75% |
| COc1cc(CN2CCC(CO)(CCOc3ccccc3)CC2)cc(OC)c1 | -67.3% |
| COC(=O)c1cccc(NC(=O)CSc2nnc(C)n2C)c1 | 26% |
| C=CCn1c(COc2ccccc2)nnc1SCC(=O)O | -3.46% |
| COc1cccc(NC(=O)c2ccc(NCCCN3CCC(C)CC3)c([N+](=O)[O-])c2)c1 | -56.2% |
| O=C(NCC1CC1)Nc1ccccc1F | 18.8% |
| CSc1nnc(NC(=O)CCc2ccccc2)s1 | -6.33% |
| Cn1c(N)c(C(=O)COC(=O)CCOc2ccc(C(C)(C)C)cc2)c(=O)n(C)c1=O | -60.6% |
| COCCCNC(=S)Nc1cccc(S(=O)(=O)NC2=NCCC2)c1 | 36.7% |
| Cc1ccc(CN(C(=O)COc2ccc(Br)cc2)C2CCS(=O)(=O)C2)o1 (stereo not drawn) | -33.5% |
| Cc1ccc(-n2ncc3c(=O)n(CC(=O)NC4CCCC4)cnc32)cc1C | 5.66% |
| Cn1c(-c2cccc(Br)c2)cnc1NCc1cccnc1 | -59.6% |
| N#C/C(=C\c1ccc(-c2nc3ccccc3s2)o1)C(N)=O | 5.03% |
| Clc1ccc(-c2nnc(-c3ccc(Br)cc3)c(N3CCSCC3)n2)cc1 | -11.9% |
| CCCCn1c(O)c(C=Nc2c(C)n(C)n(-c3ccccc3)c2=O)c(=O)[nH]c1=O | 4.96% |
| c1coc(CNCCCN2CCOCC2)c1 | -0.128% |

| Compound | hERG current change (%, negative = inhibition) at 10uM |
| --- | --- |
| O=C(NCCCCCCNC(=O)OCCO)OCCO | 28.4% |
| O=C(CO/N=C/c1c(Cl)cccc1Cl)NNC(=O)c1ccc(Cl)cc1 | 8.46% |
| Cn1c(Cl)nc2c1c(=O)n(Cc1cccc(Br)c1)c(=O)n2C | -35.3% |
| COc1ccc(Cc2c(O)[nH]c(=S)[nH]c2=O)cc1 | 13.8% |
| COc1ccc(C(=O)Nc2c(N)nc(SCC(=O)Nc3ccc(NC(C)=O)cc3)[nH]c2=O)cc1 | 21.9% |
| CC(=O)N(CCc1cccc(C)c1)Cc1cc2cc(C)ccc2[nH]c1=O | -5.71% |
| Cc1cc(Cl)ccc1OCC(=O)N1C(C)CCCC1C (stereo not drawn) | -6.46% |
| c1ccc2c(NCC3CCCO3)nc(-c3ccncc3)nc2c1 (stereo not drawn) | -14.6% |
| CCN(CC)CCNC1=NCCn2c1cc1cc(OC)ccc12.Cl | -66.6% |
| Cc1cc2nc(-c3cccc(NC(=O)c4ccc(Br)o4)c3C)oc2cc1C | 5.67% |
| Cn1c(-c2ccc(F)cc2)cnc1NCc1cccc(F)c1 | -46% |
| COc1cccc(C2c3[nH]c4ccccc4c3CCN2Cc2cnc(C)s2)c1OC (stereo not drawn) | 2.51% |
| O=C(CN1C(=O)NC2(CCOc3ccccc32)C1=O)c1ccc(Cl)cc1 (stereo not drawn) | -43.5% |
| O=S(=O)(c1ccccc1)N1CCN(C2CCN(Cc3ccccc3)CC2)CC1 | -64% |
| CCOc1ccc(Oc2ccc(Cl)cc2N)cc1.Cl | 2.9% |
| CCCCn1c(SCC(=O)N2CCCC2)nc2cc(S(N)(=O)=O)ccc21 | 9.3% |
| CN1CCc2c(sc(NC(=O)C3CCCCC3)c2C(N)=O)C1.Cl | 2.22% |
| O=[N+]([O-])c1ccc(NCc2ccncc2)cc1 | -3.55% |

From PMC4336329 (PLoS ONE, 2015)
